# Laboratory results from paper PMC4336329 (PLoS ONE, 2015).
# The campaign covered roughly 310,000 compounds. About 14,000 (4.5%) showed an effect of 50% or more. The effect is printed as a negative number. Shown is part of a subset that was picked to be rich in strong results.
# Molecular target: human ether-à-go-go-related gene (hERG) potassium channel (human, UniProt Q12809)
# Assay: primary screen, population patch clamp on CHO cells stably expressing hERG; higher = less effect of the substance
# 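Note: peak tail current of the secondary pulse compared with the same well before compound.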
# human ether-à-go-go-related gene (hERG) potassium channel, sequence (Q12809 whole entry, looked up): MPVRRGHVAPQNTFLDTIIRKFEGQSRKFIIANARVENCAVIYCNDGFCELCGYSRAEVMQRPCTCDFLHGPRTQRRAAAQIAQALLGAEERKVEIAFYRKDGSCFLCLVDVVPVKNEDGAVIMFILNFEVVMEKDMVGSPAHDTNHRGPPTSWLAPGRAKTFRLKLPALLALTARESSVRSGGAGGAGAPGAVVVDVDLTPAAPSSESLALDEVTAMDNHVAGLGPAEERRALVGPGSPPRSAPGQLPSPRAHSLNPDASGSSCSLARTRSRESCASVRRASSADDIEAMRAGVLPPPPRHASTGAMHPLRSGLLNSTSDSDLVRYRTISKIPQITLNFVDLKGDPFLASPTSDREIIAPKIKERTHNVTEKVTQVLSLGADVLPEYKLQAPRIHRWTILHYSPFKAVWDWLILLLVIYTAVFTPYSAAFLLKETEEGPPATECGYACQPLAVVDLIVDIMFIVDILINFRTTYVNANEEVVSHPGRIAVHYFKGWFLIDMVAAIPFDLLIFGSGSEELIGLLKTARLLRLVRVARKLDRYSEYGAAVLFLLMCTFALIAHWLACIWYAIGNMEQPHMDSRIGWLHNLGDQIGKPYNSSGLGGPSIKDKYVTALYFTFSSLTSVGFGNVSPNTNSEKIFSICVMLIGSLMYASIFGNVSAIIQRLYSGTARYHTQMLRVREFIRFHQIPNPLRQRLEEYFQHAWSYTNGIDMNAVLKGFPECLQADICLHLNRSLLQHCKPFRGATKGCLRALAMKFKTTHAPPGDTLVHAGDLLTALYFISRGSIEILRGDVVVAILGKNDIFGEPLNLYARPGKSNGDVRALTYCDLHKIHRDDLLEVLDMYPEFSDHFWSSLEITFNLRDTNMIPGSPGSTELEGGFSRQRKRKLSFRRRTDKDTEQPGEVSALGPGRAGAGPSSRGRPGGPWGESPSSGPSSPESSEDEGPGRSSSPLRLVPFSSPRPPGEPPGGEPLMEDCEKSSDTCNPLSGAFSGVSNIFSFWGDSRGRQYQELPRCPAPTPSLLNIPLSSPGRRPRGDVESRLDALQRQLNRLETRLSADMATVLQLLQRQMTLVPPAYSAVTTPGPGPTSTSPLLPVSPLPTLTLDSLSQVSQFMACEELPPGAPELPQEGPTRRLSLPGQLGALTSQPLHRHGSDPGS
row,SMILES,"hERG current change (%, negative = inhibition) at 10uM [%]"
1,CC1=NN(Cc2cc(C(C)(C)C)c(O)c(C(C)(C)C)c2)C(=O)C1,17.2
2,CCCCSCCCNC(=O)c1cn(C)c2ccc(S(=O)(=O)N3CCCC3)cc2c1=O,11.2
3,CN(C)CCOc1ccccc1Cc1ccccc1.O=C(O)CC(O)(CC(=O)O)C(=O)O,-61.9
4,O=S(=O)(Cc1ccccc1Cl)N1CCCCC1,1.5
5,CSc1nc(SC)c2c3c(oc2n1)COC(C)(C)C3,7.86
6,COc1ccc(CCNC(=O)c2cc3c(=O)n4ccccc4nc3n(CCN3CCOCC3)c2=N)cc1,-77.8
7,CCOC(=O)c1oc2ccccc2c1NC(=O)c1ccc(S(=O)(=O)N(C)C)cc1,13
8,O=C(C1CCCN(S(=O)(=O)c2ccc(F)cc2)C1)N1CCCC1 (stereo not drawn),5.78
9,O=C(Nc1ccc2c(c1)OCO2)c1cnn2c1NC(c1ccco1)CC2C(F)(F)F (stereo not drawn),-4.57
10,Cc1ccc(S(=O)(=O)Nc2c(NC3CCCCC3)c3ccccc3oc2=O)cc1C,2.53
11,CCc1nnc(NC(=O)C2CCCN(S(=O)(=O)c3ccccc3)C2)s1 (stereo not drawn),5.15
12,O=C(Nc1nc(-c2ccc(F)cc2)cs1)c1cccc(N2C(=O)CCC2=O)c1,9.67
13,COc1ccc(OC)c(C(=O)c2c(C)oc3cc([N+](=O)[O-])c(O)c([N+](=O)[O-])c23)c1,13.3
14,O=C(CSc1nc(-c2ccccc2)cs1)Nc1cccc([N+](=O)[O-])c1,6.45
15,CC1CC(C)CN(S(=O)(=O)N2CCCC(C(=O)NCCCN3CCCCC3C)C2)C1 (stereo not drawn),-9.36
16,O=C1CCc2ccccc2N1,16.5
17,CCOC(=O)c1c(C)[nH]c(C(=O)COC(=O)c2ccccn2)c1C,-17
18,CCCC(c1nnnn1Cc1ccc(OC)cc1)N1CCN(c2ccccc2OC)CC1 (stereo not drawn),-8.59
19,CCCCCOc1ccc(CSCCNC(=S)Nc2ccccc2)cc1,-5.94
20,CCN(CC)c1ccc(CN2CC=C(c3ccc(F)cc3)CC2)cc1,-78.4
21,CCN1C(=O)/C(=C/C=C2\N(CC)c3cc(S(=O)(=O)N(C)C)ccc3N2c2ccccc2)SC1=S,0.17
22,Cc1ccccc1N(CC(=O)NC1CCCCC1)C(=O)c1csnn1,8.46
23,CC1(C)CC2CC(C)(CN2S(=O)(=O)c2cccc(C(=O)OCC(=O)NC(N)=O)c2)C1 (stereo not drawn),-57.1
24,O=C(C1CCC(=O)N(C2CCCC2)C1)N1CCC(Oc2ccccc2Cl)CC1 (stereo not drawn),-62.1
25,CCn1cc2nc(SCC(=O)Nc3ccccc3F)n(Cc3ccccc3)c(=O)c2n1,-70.6
26,CCCCc1ccc(S(=O)(=O)N2CCN(C(=O)c3ccco3)CC2)cc1,-66.5
27,NSc1nc(N)c2nc(-c3ccccc3)c(-c3ccccc3)nc2n1,4.96

row,SMILES,"hERG current change (%, negative = inhibition) at 10uM [%]"
1,Cc1cccc(OCC(O)CN2CCNCC2)c1.Cl (stereo not drawn),26.5
2,Cc1ccc(C)n1CCN1CCN(C(=O)c2ccc(Cl)cc2)CC1,-50.3
3,COc1cccc2cc(C(=O)NCCc3ccccc3)oc12,-20.1
4,O=C(CN1C(=O)COc2ccccc21)c1cccc(Cl)c1,-14.4
5,CC1CCN(CCc2nc3cc(NS(=O)(=O)c4ccc(F)cc4)ccc3n2C)CC1,-70.8
6,CC(NC(=O)/C(=C\c1cccc([N+](=O)[O-])c1)NC(=O)c1ccco1)C(=O)O (stereo not drawn),39.2
7,Cc1ccc(-n2ncc3c2CC(C)(C)CC3NC(=O)CCc2cnn(C)c2)cc1 (stereo not drawn),-52.6
8,Cc1ccc(S(=O)(=O)N2CCN(S(=O)(=O)c3ccc4c(c3)OCCO4)CC2)cc1,8.43
9,CCc1cccc2c(C(=O)CCl)c[nH]c12,-14.3
10,COc1ccc(C)cc1NC(=O)C(=O)NNC(=O)c1ccco1,17.6
11,CCC(C)C(NC(N)=O)C(=O)Nc1ccc(C)c(Cl)c1 (stereo not drawn),10.9
12,CCn1c(SCC#N)nc2c(c1=O)C1(CCCC1)Cc1ccccc1-2,2.38
13,CC1(C)CC(=O)C(C=Nc2cccnc2/N=C/C2=C(O)CC(C)(C)CC2=O)=C(O)C1,14
14,COc1ccc(-n2nnnc2CNC(=O)C(=O)c2c[nH]c3ccccc23)cc1,6.27
15,CCOC(=O)C1(CC2CCCCO2)CCN(Cc2ccc(OC)cc2F)CC1 (stereo not drawn),-54.8
16,Cc1ccc(OCC(=O)N(Cc2ccco2)C2CCS(=O)(=O)C2)cc1 (stereo not drawn),-13
17,Cc1ccc2cc3cc(C(=O)NCCCN4CCCCCC4)oc3nc2c1,-50.6
18,CCC(=O)Nc1sc2c(c1C(N)=O)CCC2,-15.7
19,Cc1ccc(C)c(SCC(=O)Nc2ccc(C)c(S(=O)(=O)N3CCOCC3)c2)c1,-13.4
20,CCOC(=O)CSc1nnc(-c2ccoc2C)n1-c1ccc(C)cc1,-19.3
21,O=C(COC(=O)c1cc([N+](=O)[O-])ccc1NCCO)c1ccccc1,-15.9
22,COc1ccc(C2=NN(C(=O)c3ccco3)C(c3ccco3)C2)cc1OC (stereo not drawn),7.24
23,Cc1cccc(C(=O)NCC2CCN(C(=O)c3cccc(C)c3)CC2)c1,-51.2
24,O=C(NCC1CCCO1)c1cc2c([nH]c3ccccc32)c(-c2cccc(Cl)c2)n1 (stereo not drawn),-20.5
25,COCCCn1c(=O)c2sccc2n2c(CCCC(=O)NCc3cccc(OC)c3)nnc12,-6.59
26,CC(C)(C)c1ccc(C(=O)Nc2ccc(O)c3c(=O)cc(-c4cccc(Cl)c4)oc23)cc1,17.7
27,O=C(Nc1nnc(-c2ccco2)o1)c1cccc(N2C(=O)CCC2=O)c1,7.91
